Bioassay records as filed in PubChem BioAssay.
Hits are enriched below; roughly 21% of the tested compounds scored in any of these assays.
Shiga inhibitor – blocks Shiga toxin action in Vero cells; Vero cells, Shiga toxin protein synthesis inhibition reporter; inhibition, % at 38.7 µM; actives 9.2% (n = 290,000); in the data active means inhibition mostly above about 28%, no sharp cut-off; inactive means mostly below about 43%; further: 0% is about no effect
CHX counter – affects cycloheximide protein synthesis inhibition readout, counter-screen; cell reporter, cycloheximide protein synthesis inhibition counterscreen; actives 12% (n = 300,000); max response, %; in the data active means max response mostly above about 13%, no sharp cut-off; inactive means mostly below about 14%; further: read at 38.3 µM for the half of the compounds with a filed dose; 0% is about no effect
Pf growth 96h – P. falciparum growth inhibition at 96 hour, primary screen for plastid delayed-death inhibitors; P. falciparum luciferase reporter growth, 96 h; Potency, µM (top dose mostly 28.7 µM), for the others: at the top dose activity change, negative = inhibition, hits mostly inhibitors; actives 6.9% (n = 320,000); AID 504834; further: potency means the concentration at half of the fitted maximal effect; on the % scale 0 is the no-effect control and ±100 the full control effect
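P. falciparum expressing integrated firefly luciferase grown in erythrocytes (2% hematocrit, 0.05% parasitemia final) with compounds for 96 hours at 37 C, 5% CO2. Growth inhibition read as loss of luminescence after adding luciferase detection reagent.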
Pf growth 48h – P. falciparum growth inhibition at 48 hours (one generation); P. falciparum luciferase growth in erythrocytes, 48 h; Potency, µM (series often up to 28.7 µM), for inactives: top-dose activity change, negative = inhibition, actives largely listed as inhibitors; actives 5.9% (n = 310,000); AID 504832; further: potency means the concentration at half of the fitted maximal effect; on the % scale 0 is the no-effect control and ±100 the full control effect
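Compounds are pin-transferred into medium, infected erythrocytes (2% hematocrit, 0.1% parasitemia final) are added, and plates sit one parasite generation at 37 C in 5% CO2. Detection reagent is then added and luminescence measured.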
An asterisk follows results filed as active; u = inconclusive; x = not tested or not shown; + = active, no number; [ ] = remark or other dose. Unless noted, the call rests on the fitted dose curve; in most records, active means well fitted inhibition curve with a large enough effect; inconclusive means small, poorly fitted or top-dose-only effect, or another doubt; inactive means no such curve, though single readings can be large or run the other way.

SMILES	Shiga inhibitor	CHX counter	Pf growth 96h	Pf growth 48h
COc1cc2c(cc1OC)CN(c1nc(CN3CCOCC3)nc3sc4c(c13)CCCC4)CC2	-11	-1	1.7µM*	9.3µM*
C/C(=N\N1CCN(c2ccccc2)CC1)c1ccncc1	46*	22*	45%	20%
c1cncc(-c2noc(C34CC5CC(CC(C5)C3)C4)n2)c1	36*	22*	1%	u
CCc1ccc(-c2cc(C(=O)Nc3c(C)n(C)n(-c4ccccc4)c3=O)c3ccccc3n2)s1	4	-4	u	u
CC(NC(=S)NCCN1CCOCC1)C12CC3CC(CC(C3)C1)C2 (stereo not given)	-4	-4	u	u
COc1ccc(CC(=O)Nc2ccc(OC)nc2)cc1	-5	-1	-2%	15%
CC(C)(C)C1CCC(=O)N(CCSc2ccccc2)CC1 (stereo not given)	62*	32*	8%	260%
C/C=C/c1ccc(OCC(=O)N2CCc3cc(OC)c(OC)cc3C2)c(OC)c1	-5	-5	u	u
CC(=O)c1cccc(NC(=S)NC(=O)c2ccc(Cl)cc2)c1	65*	63*	39%	91%
O=C(Nc1cccc(Cl)c1)C1COc2ccccc2O1 (stereo not given)	29	16*	1.7µM*	-2%
CCN(C(C)=O)c1nnc(CSc2nc3ccccc3s2)s1	157*	25*	63%	140%
CCN(CC)CCNC(=O)c1cc2cc3ccc(OC)cc3nc2o1	-7	-4	1%	-1%[0.00184 µM]
CSc1nc(-c2ccccc2)nc(NC(C)=O)c1C(C)=O	25	-2	u	6%
Cc1cccc(NC(=O)c2ccc(Cl)c(S(=O)(=O)N3CCCCC3)c2)n1	x	x	98%	57%
COc1ccc(S(=O)(=O)NCC2CCCN(C(=O)CC3CCCC3)C2)cc1 (stereo not given)	19	1	23%	-22%
Cc1cccc(OCC(=O)Nc2cc(S(=O)(=O)N3CCOCC3)ccc2N2CCCC2)c1C	x	x	7.4µM*	4.1µM*
O=C(Nc1nccs1)c1cc2sccc2n1Cc1ccc(Cl)cc1	-14	-9	u	x
Cc1ccc(Cc2cnc(NC(=O)c3cccs3)s2)cc1	192*	46*	-58%	107%
CC(/C=C/c1ccc(OCc2ccccc2)cc1)=N\O	77*	60*	24%	233%
C=C1CC[C@H](O)C/C1=C/C=C1\CCC[C@]2(C)[C@@H]([C@H](C)/C=C/[C@H](C)C(C)C)CC[C@@H]12	x	x	-25%	u
COc1ccc(C(=O)COC(=O)CCCC(=O)NC2CCCCC2)cc1	-2	-2	u	2%
COc1ccc(-c2nn(-c3ccccc3)cc2/C=C/C(=O)O)cc1[N+](=O)[O-]	41	13*	-8%	-17%
O=C(O)c1nc(-c2ccccc2)n(-c2cccc(C(F)(F)F)c2)n1	39	9	u	0%
CCN(CC)c1ccc(S(=O)(=O)N2CCOCC2)cc1NC(=O)CSC(=S)N1CCCC1	15	-1	10µM*	u
Cc1ccc(S(=O)(=O)N2CCN(C(=O)CSc3ncn[nH]3)CC2)c(C)c1	x	x	-9%	-5%
SMILES	Shiga inhibitor	CHX counter	Pf growth 96h	Pf growth 48h
O=C(COC(=O)CCc1nc2ccccc2c(=O)[nH]1)NC(=O)NC1CCCC1	7	0	22%	-3%
Cc1sc(NC(=O)c2ccco2)nc1-c1ccc2c(c1)CC(C)N2C(=O)C1CC1 (stereo not given)	175*	31*	5%	u
COc1ccc2c(=O)cc(-c3ccccc3F)oc2c1	54*	41*	90%	19%
CC1(c2ccc([N+](=O)[O-])cc2)NC(=O)NC1=O (stereo not given)	-5	-3	9%	5%
NNC(=O)c1ccc(COc2ccc3c(c2)CCC3)cc1	11	16	3%	31%
CS/C(=C/[N+](=O)[O-])Nc1cccc2c1C(C)CC2(C)C (stereo not given)	18	1	-54%	u
Cc1cc(=O)oc2c3c(cc(OCC(=O)NCc4ccncc4)c12)OC(C)(C)CC3	-10	-2	10µM*	u
C/C(=N\NC(=O)c1nnn(-c2nonc2N)c1-c1cccs1)c1ccc(O)cc1	5	3	12µM*	12µM*
Cc1ccc(CCN2CC(C(=O)NCCCN3CCCCC3)CC2=O)cc1 (stereo not given)	-1	1	7.4µM*	0%
COc1ccccc1NC(=O)CSCc1nc2ccccc2[nH]1	-5	-5	12µM*	u
C=CCN(C(=O)c1csnn1)C(C(=O)NC1CCCCC1)c1ccc(F)cc1 (stereo not given)	-12	-2	u	u
CSc1nncc(-c2ccc(F)c(F)c2)n1	29	5	u	u
CCC1=C2CC[C@H]3C(=O)N(C)C(=O)[C@H]3[C@H]2[C@@]2(Cc3ccccc3)C(=NCC(=O)OC)OC(=O)N2C1=O	-3	-4	u	32%
Oc1ccc(-c2csc(NCc3ccco3)n2)cc1	158*	44*	x	56%
COc1ccccc1-c1nnc(SCC(=O)NCc2c(C)c(Cl)cc(C(C)C)c2O)o1	-4	-1	x	0%
Clc1ccc(CN2CCCCCC2)cc1	8	1	u	1%
Nc1nc(Cl)nc2c1ncn2C1CC(O)C(CO)O1 (stereo not given)	x	x	18%	7%
C/C(Cn1nnc([N+](=O)[O-])n1)=N\NC(=O)c1ccc(Cl)c(Cl)c1	-17	-1	u	u
N/C(=N\OC(=O)c1cccs1)c1cccc(Br)c1	78*	39*	47%	67%
COc1ccc2nc(NC(=O)C3CCCN(S(=O)(=O)c4cccc5nonc45)C3)sc2c1 (stereo not given)	13	9	88%	13µM*
Cc1cccc(/C=C2/SC(=O)N(Cc3ccccc3)C2=O)n1	13	1	2.6µM*	x
O=C(c1c(F)cccc1F)N1CCCC(c2nc(-c3cccs3)no2)C1 (stereo not given)	131*	25	8.3µM*	27%
O=c1c2c3c(sc2ncn1-n1cccc1)CCCCC3	56*	36*	u	u
O=C(NC1CCN(Cc2ccccc2)CC1)c1cccc(S(=O)(=O)Nc2ccc(F)cc2)c1	x	x	2.1µM*	4.1µM*
COC(=O)c1ccccc1NC1=C/C(=N\S(=O)(=O)c2cccs2)c2ccccc2C1=O	41	28*	0.66µM*	x
SMILES	Shiga inhibitor	CHX counter	Pf growth 96h	Pf growth 48h
CC1=NN(S(=O)(=O)c2ccc(Cl)cc2Cl)C(=O)c2ccccc2O1	2	12*	-11%	-12%
CCCCN1C2CCCC1CC(NC(=O)c1ccccc1Cl)C2 (stereo not given)	-10	-2	u	-17%
O=C(O)C1CC=CCC1C(=O)Nc1ccc(S(=O)(=O)N2CCCc3ccccc32)cc1 (stereo not given)	-3	-1	10µM*	-1%
Cc1oc(-c2ccc(Cl)cc2)nc1CS(=O)CC(=O)NCCCN1CCN(Cc2ccccc2)CC1 (stereo not given)	-7	-7	9.3µM*	u
c1coc(Cn2c(-c3ccco3)nc3ccccc32)c1	45*	17*	-1%[5.75 µM]	39%
CC12CCC(C/C1=N\OC(=O)c1c(F)cccc1F)C2(C)C (stereo not given)	16	15	u	-2%
O=c1ccccn1CCOc1ccc(Cl)cc1	35*	33*	-28%	-5%
CCn1cc(C(=O)NCCCOC)c(=O)c2cc(S(=O)(=O)N3CCCC3)ccc21	3	-4	-29%	-3%
Cc1cc(NC(=O)CSc2nc3c(c(=O)n2CCc2ccccc2)SC(C)C3)no1 (stereo not given)	-6	-5	u	u
CCOc1ccccc1N1CCN(C(=O)CCNS(=O)(=O)c2ccccc2F)CC1	x	x	-14%	-9%
